According to PubChem BioAssay AID1159580 (chemical genetic matrix, 2015):
Where “and” joins values, the source holds several entries; their conditions need not be identical. Equal entries are not always repeated. The whole screen tested about 5,500 compounds, of which about 2,000 (36%) were called active. Another 18% or so got no clear call; they are omitted. Cut-off read from the data, not from the text of the source: active = normalized growth mostly below about 0.91 (no sharp cut-off); inconclusive = no clear call, values can overlap the other calls; inactive = mostly above about 0.92. Some of the results follow.

Test: chemical genetic growth profiling, strain panel (AID 1159580);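 note: tested at 20 µM; growth read once vehicle control cultures reached saturation at 30 °C; 1 = growth at the plate median or of vehicle wells; lower values mean less growth of the strain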
Settings: S. cerevisiae deletion strains, growth OD

Measured: normalized growth

C=C[C@@](C)(O)CCC1C(=C)C[C@H](O)C2C(C)(C)CCCC12C (some centres not stated)
inactive: locus YAL013W, strain DEP1, hits give low values 1.01 | locus YAL021C, strain ccr4, hits give low values 1.01 | locus YAL026C, strain drs2, hits give low values 0.972 | locus YAL030W, strain snc1, hits give low values 0.996 | locus YBL061C, strain skt5, hits give low values 0.988 | locus YBR009C, strain hhf1, hits give low values 0.986 | locus YBR021W, strain FUR4, hits give low values 0.998 | locus YBR023C, strain chs3, hits give low values 0.978 | locus YBR171W, strain sec66, hits give low values 0.976 | locus YBR229C, strain ROT2, hits give low values 1.01 | locus YBR231C, strain swc5, hits give low values 1 | locus YBR279W, strain paf1, hits give low values 0.998 | locus YCL011C, strain gbp2, hits give low values 0.991 | locus YCL016C, strain dcc1, hits give low values 0.971 | locus YCL029C, strain bik1, hits give low values 1.02 | locus YCL061C, strain MRC1, hits give low values 0.98 | locus YCL069W, strain vba3, hits give low values 0.999 | locus YCR088W, strain abp1, hits give low values 0.99 | locus YDL005C, strain med2, hits give low values 0.976 | locus YDL035C, strain GPR1, hits give low values 0.991 | locus YDL040C, strain nat1, hits give low values 0.997 | locus YDL074C, strain BRE1, hits give low values 0.974 | locus YDL101C, strain DUN1, hits give low values 1.01 | locus YDL134C, strain PPH21, hits give low values 1.01 | locus YDL185W, strain tfp1, hits give low values 1.02 | locus YDL192W, strain arf1, hits give low values 1.02 | locus YDR001C, strain nth1, hits give low values 0.989 | locus YDR069C, strain doa4, hits give low values 0.99 | locus YDR101C, strain arx1, hits give low values 1 | locus YDR137W, strain rgp1, hits give low values 0.859 | locus YDR150W, strain NUM1, hits give low values 1.01 | locus YDR159W, strain sac3, hits give low values 1.01 | locus YDR162C, strain NBP2, hits give low values 0.994 | locus YDR195W, strain ref2 1.05 | locus YDR297W, strain sur2, hits give low values 0.993 | locus YDR318W, strain mcm21, hits give low values 1.02 | locus YDR334W, strain swr1, hits give low values 0.993 | locus YDR335W, strain msn5, hits give low values 1.01 | locus YDR388W, hits give low values 1.02 | locus YDR502C, strain sam2, hits give low values 1.01 | locus YEL003W, strain gim4, hits give low values 1 | locus YEL037C, strain rad23, hits give low values 0.987 | locus YEL061C, strain CIN8 (second series), hits give low values 0.992 | locus YEL061C, strain CIN8, hits give low values 1.01 | locus YER015W, strain faa2, hits give low values 0.995 | locus YER016W, strain bim1, hits give low values 0.996 | locus YER110C, hits give low values 1.03 | locus YER111C, strain swi4, hits give low values 0.976 | locus YER155C, strain BEM2 (second series), hits give low values 1.01 | locus YER155C, strain BEM2, hits give low values 1.01 | locus YER167W, strain BCK2, hits give low values 1.01 | locus YFR010W, strain ubp6, hits give low values 1.01 | locus YGL078C, strain dbp3, hits give low values 1.02 | locus YGL086W, strain mad1, hits give low values 1.02 | locus YGL167C, strain pmr1, hits give low values 0.97 | locus YGL173C, strain kem1, hits give low values 0.974 | locus YGL227W, strain vid30, hits give low values 0.997 | locus YGL240W, strain doc1, hits give low values 1 | locus YGL248W, strain PDE1, hits give low values 1.01 | locus YGL253W, strain hxk2, hits give low values 0.984 | locus YGR078C, strain PAC10, hits give low values 1 | locus YGR135W, strain pre9, hits give low values 1 | locus YGR229C, strain SMI1, hits give low values 1 | locus YGR252W, strain gcn5, hits give low values 0.995 | locus YHR013C, strain ard1, hits give low values 1.02 | locus YHR027C, strain rpn1, hits give low values 1 | locus YHR030C, strain SLT2, hits give low values 1.01 and 0.934 | locus YHR079C, strain IRE1 (second series), hits give low values 1.02 | locus YHR079C, strain IRE1, hits give low values 0.955 | locus YHR094C, strain hxt1, hits give low values 1.02 | locus YHR129C, strain ARP1, hits give low values 1.01 | locus YHR142W, strain chs7, hits give low values 0.957 | locus YHR200W, strain rpn10, hits give low values 1.04 | locus YIL066C, strain RNR3, hits give low values 1.02 | locus YIL073C, strain SPO22, hits give low values 1.06 | locus YIL125W, strain kgd1, hits give low values 1.02 | locus YIR030C, strain dcg1, hits give low values 1.02 | locus YJL092W, strain hpr5, hits give low values 0.993 | locus YJL095W, strain BCK1 (second series), hits give low values 0.992 | locus YJL095W, strain BCK1, hits give low values 0.999 and 0.952 | locus YJL115W, strain asf1, hits give low values 0.99 | locus YJL129C, strain trk1, hits give low values 0.966 | locus YJL134W, strain LCB3, hits give low values 1.01 | locus YJL154C, strain vps35, hits give low values 0.997 | locus YJL164C, strain tpk1, hits give low values 0.982 | locus YJL166W, strain qcr8, hits give low values 0.981 | locus YJL168C, strain set2, hits give low values 1.03 | locus YJL187C, strain SWE1 (second series), hits give low values 1 | locus YJL187C, strain SWE1, hits give low values 0.991 | locus YJR043C, strain POL32, hits give low values 0.997 | locus YJR066W, strain TOR1, hits give low values 0.923
active: locus YDR392W, strain spt3, hits give low values 0.628
